# Data as given in PMC7862700, “An all-to-all approach to the identification of sequence-specific readers for epigenetic DNA modifications on cytosine”.
# Key:
# Assay in all cases: DAPPL (digital affinity profiling via proximity ligation, sequencing); 10 mM Tris-HCl pH 7.5, 50 mM NaCl, 1 mM DTT, 4% glycerol, room temperature, 30 min; GST-TFs on glutathione beads, 16-mer random dsDNA library, 0.1% formaldehyde crosslink after washing; high values mean tight binding
# Details in all cases: protein: recombinant; tags: N-terminal GST; dsDNA, one strand shown
# FLI1 = biological target: T1, FLI1 (Homo sapiens, UniProt Q01543 1-452)
# T1 sequence: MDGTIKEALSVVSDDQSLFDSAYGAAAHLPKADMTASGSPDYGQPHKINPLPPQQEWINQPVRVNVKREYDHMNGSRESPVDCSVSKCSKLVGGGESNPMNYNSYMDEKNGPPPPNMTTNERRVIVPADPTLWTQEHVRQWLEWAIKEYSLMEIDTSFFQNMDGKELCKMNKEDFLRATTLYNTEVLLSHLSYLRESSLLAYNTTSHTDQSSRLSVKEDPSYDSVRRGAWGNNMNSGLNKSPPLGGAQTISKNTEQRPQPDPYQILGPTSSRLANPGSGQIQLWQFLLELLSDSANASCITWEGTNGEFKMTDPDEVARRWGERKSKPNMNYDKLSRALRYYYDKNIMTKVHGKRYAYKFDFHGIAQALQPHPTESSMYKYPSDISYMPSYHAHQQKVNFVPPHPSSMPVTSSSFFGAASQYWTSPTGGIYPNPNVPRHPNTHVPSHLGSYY
# Procedure, shortened: (§1)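 GST fusions of human transcription factors were expressed in yeast and captured with glutathione beads. Once given DNA barcodes and pooled alongside a tag-only sample, they were incubated for 30 min at room temperature with 200 nmole of a random double-stranded 16-mer DNA library in Tris/NaCl/DTT/glycerol buffer, then washed, crosslinked (0.1% formaldehyde), proximity-ligated, PCR-amplified and sequenced on an Illumina NextSeq500. The binding signal of each hexamer is its read frequency for a factor divided by its frequency for the tag-only sample.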
# ELK1 = biological target: T2, ELK1 (Homo sapiens, UniProt P19419 1-428)
# T2 sequence: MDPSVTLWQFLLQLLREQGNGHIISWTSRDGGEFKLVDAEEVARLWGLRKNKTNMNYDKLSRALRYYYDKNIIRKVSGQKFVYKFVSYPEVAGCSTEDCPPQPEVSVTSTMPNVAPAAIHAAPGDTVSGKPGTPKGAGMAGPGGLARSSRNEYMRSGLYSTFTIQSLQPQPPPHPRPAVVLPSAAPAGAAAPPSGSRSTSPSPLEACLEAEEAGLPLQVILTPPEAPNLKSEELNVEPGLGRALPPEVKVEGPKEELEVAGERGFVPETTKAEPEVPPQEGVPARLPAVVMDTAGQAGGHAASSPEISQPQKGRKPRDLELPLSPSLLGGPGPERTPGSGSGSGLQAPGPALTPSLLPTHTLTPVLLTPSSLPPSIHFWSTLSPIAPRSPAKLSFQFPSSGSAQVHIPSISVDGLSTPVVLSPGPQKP
# Procedure, shortened: as §1
# GABPA = biological target: T3, GABPA (Homo sapiens, UniProt Q06546 1-454)
# T3 sequence: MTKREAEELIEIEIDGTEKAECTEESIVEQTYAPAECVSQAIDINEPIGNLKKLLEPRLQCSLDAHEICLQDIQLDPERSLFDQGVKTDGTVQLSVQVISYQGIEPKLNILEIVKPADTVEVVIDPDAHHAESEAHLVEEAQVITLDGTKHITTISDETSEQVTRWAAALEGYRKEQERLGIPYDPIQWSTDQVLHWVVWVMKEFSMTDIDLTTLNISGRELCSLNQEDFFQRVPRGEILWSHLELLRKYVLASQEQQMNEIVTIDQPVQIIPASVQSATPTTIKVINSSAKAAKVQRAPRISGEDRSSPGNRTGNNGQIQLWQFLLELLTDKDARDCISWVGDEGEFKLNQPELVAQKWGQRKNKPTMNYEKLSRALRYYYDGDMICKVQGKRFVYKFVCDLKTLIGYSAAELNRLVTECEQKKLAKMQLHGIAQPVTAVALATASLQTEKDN
# Procedure, shortened: as §1
# ERG = biological target: T4, ERG (Homo sapiens, UniProt P11308 1-479)
# T4 sequence: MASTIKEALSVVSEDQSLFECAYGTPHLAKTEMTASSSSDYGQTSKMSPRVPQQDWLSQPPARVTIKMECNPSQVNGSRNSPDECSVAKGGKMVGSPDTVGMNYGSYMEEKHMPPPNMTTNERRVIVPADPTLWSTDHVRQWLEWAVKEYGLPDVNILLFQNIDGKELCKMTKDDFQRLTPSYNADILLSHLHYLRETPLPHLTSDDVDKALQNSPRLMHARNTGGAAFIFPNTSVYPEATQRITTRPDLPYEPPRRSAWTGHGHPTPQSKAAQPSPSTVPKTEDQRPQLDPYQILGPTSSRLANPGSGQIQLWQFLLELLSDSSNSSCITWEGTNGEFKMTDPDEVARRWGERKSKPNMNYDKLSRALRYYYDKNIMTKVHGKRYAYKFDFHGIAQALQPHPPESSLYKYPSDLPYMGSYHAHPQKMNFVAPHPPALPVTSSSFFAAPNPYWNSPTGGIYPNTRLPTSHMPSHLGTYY
# Procedure, shortened: as §1
# ELF1 = ELF1 (Homo sapiens, UniProt P32519 1-619)
# Procedure, shortened: as §1
# EHF = biological target: T5, EHF (Homo sapiens, UniProt Q9NZC4 1-300)
# T5 sequence: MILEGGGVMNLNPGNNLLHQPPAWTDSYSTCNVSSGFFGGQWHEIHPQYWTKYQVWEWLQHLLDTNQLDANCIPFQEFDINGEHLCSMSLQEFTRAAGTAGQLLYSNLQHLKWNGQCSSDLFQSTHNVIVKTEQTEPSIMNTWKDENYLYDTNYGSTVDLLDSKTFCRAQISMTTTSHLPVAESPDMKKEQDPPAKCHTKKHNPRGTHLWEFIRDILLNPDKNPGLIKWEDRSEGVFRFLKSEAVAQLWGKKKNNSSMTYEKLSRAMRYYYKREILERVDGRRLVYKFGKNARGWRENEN
# Procedure, shortened: as §1
# SPI1 = SPI1 (Homo sapiens, UniProt P17947 1-270)
# Procedure, shortened: as §1
# SPIB = SPIB (Homo sapiens, UniProt Q01892 1-262)
# Procedure, shortened: as §1
# ELK3 = biological target: T6, ELK3 (Homo sapiens, UniProt P41970 1-407)
# T6 sequence: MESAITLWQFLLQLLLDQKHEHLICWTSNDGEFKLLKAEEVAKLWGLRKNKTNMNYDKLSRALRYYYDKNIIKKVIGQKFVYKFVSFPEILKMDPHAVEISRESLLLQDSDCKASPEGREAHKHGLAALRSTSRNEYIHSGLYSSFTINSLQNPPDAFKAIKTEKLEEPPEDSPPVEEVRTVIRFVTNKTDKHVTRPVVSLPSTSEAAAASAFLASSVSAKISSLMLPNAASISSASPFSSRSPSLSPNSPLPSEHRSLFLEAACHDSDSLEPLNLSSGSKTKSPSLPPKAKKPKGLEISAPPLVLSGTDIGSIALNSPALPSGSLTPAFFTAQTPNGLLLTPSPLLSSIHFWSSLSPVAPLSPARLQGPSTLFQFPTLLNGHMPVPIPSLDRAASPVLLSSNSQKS
# Procedure, shortened: as §1
# Sequence of ELF1 (P32519 whole entry): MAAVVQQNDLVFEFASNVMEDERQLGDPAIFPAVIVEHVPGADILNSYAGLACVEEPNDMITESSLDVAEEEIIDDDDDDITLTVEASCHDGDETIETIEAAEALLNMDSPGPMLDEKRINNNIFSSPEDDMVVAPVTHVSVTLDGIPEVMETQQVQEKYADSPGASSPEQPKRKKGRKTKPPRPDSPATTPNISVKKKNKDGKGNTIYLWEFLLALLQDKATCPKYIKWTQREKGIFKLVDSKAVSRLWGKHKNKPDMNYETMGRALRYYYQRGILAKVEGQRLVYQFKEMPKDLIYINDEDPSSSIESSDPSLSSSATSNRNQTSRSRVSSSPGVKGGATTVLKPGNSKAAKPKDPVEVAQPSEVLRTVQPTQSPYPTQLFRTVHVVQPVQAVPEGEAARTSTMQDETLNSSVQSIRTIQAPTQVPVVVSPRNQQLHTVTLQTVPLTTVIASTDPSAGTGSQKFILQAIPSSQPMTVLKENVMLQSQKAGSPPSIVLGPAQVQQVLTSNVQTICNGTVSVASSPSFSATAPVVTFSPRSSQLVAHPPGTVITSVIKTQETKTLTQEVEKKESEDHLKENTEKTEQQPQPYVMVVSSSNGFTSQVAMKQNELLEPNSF
# Sequence of SPIB (Q01892 whole entry): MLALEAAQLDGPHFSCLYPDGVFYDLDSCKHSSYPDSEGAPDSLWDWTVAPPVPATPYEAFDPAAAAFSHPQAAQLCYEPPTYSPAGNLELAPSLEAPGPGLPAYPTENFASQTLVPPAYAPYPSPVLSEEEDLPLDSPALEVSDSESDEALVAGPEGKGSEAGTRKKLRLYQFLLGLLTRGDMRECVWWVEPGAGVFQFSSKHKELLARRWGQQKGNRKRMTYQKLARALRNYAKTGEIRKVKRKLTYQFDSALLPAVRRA
sequence,measurement,setting,value
TATTTG,binding signal,FLI1,"1.52 fold enrichment (6-mer frequency, TF over GST control)"
same,binding signal,ELK1,"1.41 fold enrichment (6-mer frequency, TF over GST control)"
same,binding signal,GABPA,"1.43 fold enrichment (6-mer frequency, TF over GST control)"
same,binding signal,ERG,"1.47 fold enrichment (6-mer frequency, TF over GST control)"
same,binding signal,ELF1,"1.35 fold enrichment (6-mer frequency, TF over GST control)"
same,binding signal,EHF,"1.45 fold enrichment (6-mer frequency, TF over GST control)"
same,binding signal,SPI1,"1.46 fold enrichment (6-mer frequency, TF over GST control)"
same,binding signal,SPIB,"1.46 fold enrichment (6-mer frequency, TF over GST control)"
same,binding signal,ELK3,"1.39 fold enrichment (6-mer frequency, TF over GST control)"
